Assay outcomes as filed in PubChem.
TDP1 cell noCPT = qHTS for Inhibitors of human tyrosyl-DNA phosphodiesterase 1 (TDP1): qHTS in cells in absence of CPT. DT40 Tdp1-/- hTDP1 cells, no CPT, ATP luminescence, 48 h. Potency, µM (doses to about 46.2 µM), hits mostly inhibitors. 420,000 tested, 15% active. AID 686978, 2013; further: nearly all actives have a fitted effect of over 55% in size
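DT40 Tdp1-/-;hTDP1 cells, no CPT (DMSO vehicle only), 400 cells/well; compounds pin-transferred; ≥48 hr, 37 °C; CellTiter-Glo 30 min RT dark, luminescence read.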
TDP1 cell CPT = DT40-hTDP1 cell growth loss with CPT. chicken DT40 Tdp1-/-;hTDP1 cells + 20 nM CPT, ATP luminescence, 48 h. Potency, µM (titrated, usually from 46.2 µM), hits mostly inhibitors. 420,000 tested, 12% active; further: nearly all actives have a fitted effect of over 55% in size
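Cell growth measured by CellTiter-Glo luminescence after a minimum 48 h, 37 C compound exposure with 20 nM CPT in Tdp1-knockout DT40 cells stably expressing hTDP1, seeded 400/well; qHTS titration format.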
RORgamma inh = blocks mouse ROR gamma transcriptional activity. 310,000 tested, 5.4% active. Potency, µM (doses to about 53.6 µM), actives largely listed as inhibitors. Drosophila S2 Gal4-RORgamma UAS-luciferase reporter, 20 h. P51450; further: nearly all actives have a fitted effect of over 60% in size
Target sequence (P51450 whole entry, looked up, the tested form may be a part): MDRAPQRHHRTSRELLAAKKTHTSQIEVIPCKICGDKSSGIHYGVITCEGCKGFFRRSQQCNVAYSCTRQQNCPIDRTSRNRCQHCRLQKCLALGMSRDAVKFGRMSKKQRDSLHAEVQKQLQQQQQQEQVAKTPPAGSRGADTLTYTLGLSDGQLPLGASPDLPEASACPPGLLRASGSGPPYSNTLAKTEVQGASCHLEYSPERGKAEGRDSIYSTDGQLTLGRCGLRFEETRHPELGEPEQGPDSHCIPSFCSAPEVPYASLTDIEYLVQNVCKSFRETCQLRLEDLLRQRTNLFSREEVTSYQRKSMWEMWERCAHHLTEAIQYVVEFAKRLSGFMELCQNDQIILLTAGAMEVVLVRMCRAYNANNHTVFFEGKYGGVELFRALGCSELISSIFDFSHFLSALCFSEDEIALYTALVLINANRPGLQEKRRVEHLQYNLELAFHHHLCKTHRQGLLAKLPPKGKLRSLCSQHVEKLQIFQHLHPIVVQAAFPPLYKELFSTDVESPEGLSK
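ROR gamma transcriptional activity was tracked as Gal4-UAS luciferase output in stably transfected Drosophila Schneider cells, with compound added 1 hr before 700 uM copper sulfate induction and a 20 hr ambient-temperature incubation.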
ELG1 DNA repair = blocks ELG1-dependent DNA repair in HEK293T cells; AID 504467; Potency, µM (doses to about 46.1 µM), hits mostly inhibitors; HEK293T ELG1-luciferase reporter, luminescence, 16 h; DNA damage induced by 5-fluorouridine; 330,000 tested, 2.3% active; further: nearly all actives have a fitted effect of over 55% in size
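Reporter activity after DNA damage by 5-fluorouridine is monitored. Compound-treated cells incubate 16 hr at 37 °C, then ONE-Glo is added for 30 min before luminescence reading.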
IL1B secr inh = blocks inflammasome-driven IL-1 beta release | 360,000 tested, 4.7% active | THP-1 LPS/ATP IL-1B secretion, AlphaLISA, 16 h; stronger effect = lower value | AID 743279 | activity change, % at 57.5 µM; in the data active means activity change below about -50%; inconclusive means mostly about -30% to -49%
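THP-1 cells pretreated 1 hr with compounds (up to 57.5 uM final), then stimulated with LPS (250 ng/mL final) plus ATP (1.25 mM final); secreted IL-1B measured by AlphaLISA after 16 hr, decreased signal indicating inhibition.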
VP16 counter = counter-screen for ROR gamma inhibitors: Gal4-VP16 reporter. AID 2546. 310,000 tested, 3.5% active. Drosophila S2 Gal4-VP16 UAS-luciferase, luminescence, 20 h. Potency, µM (top dose mostly 53.6 µM), usual class: inhibitors;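 further: Gal4-VP16 expression switched on by copper sulfate through the metallothionein promoter; nearly all actives have a fitted effect of over 50% in size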
Numbers stand for hits; . = inactive; ? = inconclusive; / = not tested or not shown; [ ] = dose if it differs, or a comment. In the library only some 21% were active in any assay of this set; here they are far more common. Unless noted, the call rests on the fitted dose curve; in most records, active means well fitted curve in the direction sought with a large enough effect; inconclusive means small, poorly fitted or top-dose-only effect, or another doubt; inactive means no such curve, though single readings can be large; an effect the other way counts as inactive or inconclusive.

SMILES	TDP1 cell noCPT	TDP1 cell CPT	RORgamma inh	ELG1 DNA repair	IL1B secr inh	VP16 counter
C[C@H](CO)N1C[C@H](C)[C@H](CN(C)S(=O)(=O)c2ccccc2)OCc2cnnn2CCCC1=O	.	?	/	/	.	/
CCc1cc(C(=O)N/N=C/c2ccc(OC)cc2)c2ccccc2n1	3.26µM	7.31µM	.	?	.	.
COC(=O)c1cc(C)c(C)cc1NC1OC(CO)C(O)C1O (stereo unspecified)	.	.	/	/	.	/
CCN1C(=O)[C@H]2[C@H]3[C@H](O)[C@H](O)C/C(=N\O[C@H](C)c4cn([C@H](CO)Cc5ccccc5)nn4)[C@@H]3CC[C@H]2C1=O	/	/	.	.	/	.
Clc1ccc(/C=C/c2ccnc3ccccc23)c(Cl)c1	3.5µM	5.6µM	/	/	/	/
COc1cccc(N(C(=O)c2ccco2)c2nc(-c3sc(NC(=O)c4ccco4)nc3C)cs2)c1	14.6µM	14.6µM	.	?	.	.
O=C(Nc1ccc(N2CCN(C(=O)c3ccco3)CC2)c(Cl)c1)c1cccnc1	?	?	.	6.5µM	-67	.
CC1(C(=O)NCc2cccs2)Cc2c(-c3ccc(C(N)=O)cc3)ccnc2O1 (stereo unspecified)	3.26µM	2.59µM	/	/	.	/
CC(OC(=O)c1cccc(S(=O)(=O)N2CCOCC2)c1)C(=O)NC1CCCCC1C (stereo unspecified)	.	.	/	.	.	/
C=CCOc1ccc(C[C@H](N)C(=O)NC[C@H]2O[C@@H](n3cnc4c(N)ncnc43)[C@H](O)[C@@H]2O)cc1	.	.	/	.	.	/
CC1CC(C)(C)NC(=S)N1CCCC(=O)N1CCN(c2ccc(F)cc2)CC1 (stereo unspecified)	?	.	10µM	.	.	.
N#CSCC(=O)c1cccc2ccccc12	4.6µM	4.6µM	11µM	.	-61	?
COc1ccc(-c2cn3cc(C(F)(F)F)cc(Cl)c3n2)cc1	18µM	?	.	?	.	.
O=C(CCCCn1c(=O)[nH]c2ccsc2c1=O)N1CCN(c2cccc(C(F)(F)F)c2)CC1	9.2µM	11.6µM	/	/	/	/
CC(C)CN(C(=O)COC(=O)C12CC3CC(CC(C3)C1)C2)c1c(N)n(Cc2ccccc2)c(=O)[nH]c1=O	10.3µM	?	/	.	.	/
CC(C)(C)c1ccc(-c2n[nH]c(=S)n2CC2CCCO2)cc1 (stereo unspecified)	16µM	?	2.8µM	?	.	10µM
Cc1cc(C)c2cc(C#N)c(NCCOC(=O)c3ccccc3C)nc2c1	?	.	.	.	-60	.
CC(=O)Nc1ccc2c(c1)C(N1CC3CCC(CC3)C1)c1ccccc1-2 (stereo unspecified)	.	?	/	/	?	/
Oc1ccc(CCNc2c3ccccc3nc3ccccc23)cc1O	1.46µM	1.16µM	.	?	-99.3	.
CSc1nc2ccc(NC(=O)COc3ccccc3F)cc2s1	?	.	/	?	.	/
CSc1cccc(N2C(=O)N(CC(=O)NCc3ccccc3Cl)c3ccccc3S2(=O)=O)c1	16µM	?	/	/	/	/
Cc1ccccc1-n1c(SCC(=O)N2CCCC2)nnc1-c1ccccn1	.	.	.	.	.	.
Cc1ccc(NCC(=O)N/N=C\C(Br)=C\c2ccccc2)cc1	5.8µM	3.3µM	?	.	-98	?
CCCNC(=S)N1CCN(CC)CC1	.	.	.	.	.	.
COC(=O)c1ccc2nc(-c3ccco3)c(Cc3cccc(F)c3)n2c1	18.4µM	16.4µM	/	/	.	/
SMILES	TDP1 cell noCPT	TDP1 cell CPT	RORgamma inh	ELG1 DNA repair	IL1B secr inh	VP16 counter
CC(C)c1ccc(CC(=O)N2CCC2(C)C(=O)NS(=O)(=O)c2ccc(Cl)s2)cc1 (stereo unspecified)	.	.	/	/	.	/
Cc1cccc(CNC(=O)c2cnn(-c3nccc(-c4ccccc4C(F)(F)F)n3)c2C)n1	?	.[9.04 µM]	/	/	/	/
CCOc1ccc(NC(=O)CCn2cccn2)cc1	.	.	/	/	/	/
O=[N+]([O-])c1ccc(-c2ccn[nH]2)o1	.	?	?	.	.	.
CCOC(=O)[C@]12Cc3c(cc(OC)c(OC)c3OC)[C@H]1N(Cc1ccccc1)C(=O)c1cc(OC)ccc12	13µM	?	/	/	/	/
CC1(C(=O)NS(=O)(=O)c2ccc(F)cc2F)CCN1C(=O)Cc1cccc2ccccc12 (stereo unspecified)	.	.	/	/	.	/
CCOC(=O)C1(CCC(C)C)CC(CSc2nc3ccccc3[nH]2)OC1=O (stereo unspecified)	18µM	12µM	.	?	.	?
COc1ccc(OC)c(C2=NNC(=NCc3ccc4c(c3)OCO4)SC2)c1	?	?	.[10 µM]	.	.	.
CC1(c2nnnn2-c2ccc3c(c2)OCCO3)CCC(=O)N1CCc1ccccc1F (stereo unspecified)	?	?	/	/	.	/
Cc1cc(C)c(OCC(=O)NCC2COc3ccccc3O2)c(C)c1 (stereo unspecified)	.	?	/	.	?	/
CCC1(C)Cc2c(sc3nc(SC)n(-c4ccc(C)cc4)c(=O)c23)CO1 (stereo unspecified)	14.6µM	?	/	/	/	/
CN1C(=O)/C(=C/c2cc3c(cc2Br)OCO3)NC1=S	.	.	4.5µM	.	.	?
COCC(C)NC(=S)NC(=O)c1cc(S(=O)(=O)N2CCOCC2)ccc1C (stereo unspecified)	.	.	.	.	.	.
Cc1ccc(S(=O)(=O)N2CCC(C(=O)N/N=C/c3cccn3C)CC2)cc1	.	.	/	.	.	/
Cc1sc(NC(=O)CCS(=O)(=O)c2ccccc2)c(C#N)c1C	?	23.1µM	/	.	.	/
COc1ccc(C(=O)N[C@H](C(=O)NCc2ccc(C)cc2)C(C)C)cc1	.	.	.	.	.	.
Cc1cc(N2CCCC2)ccc1/C=C1/C(=O)N(C)C(=S)N1C	8.2µM	9.2µM	.	.	.	.
CC1CCCCN1c1nnc(NC(=O)Nc2ccccc2F)s1 (stereo unspecified)	21µM	?	/	/	/	/
O=C(COc1ccccc1)NC(=S)Nc1ccc(Br)cn1	.	.	13µM	.	.	?
O=C(CCCSc1nc2ccccc2[nH]1)NCc1ccc(Cl)cc1	?	?	?	?	.	.
C/C(=N\NC(=O)c1ccc(Cl)cc1)c1ccccn1	0.52µM	0.58µM	0.028µM	?	-92	?
CCOC(=O)c1cc(-c2ccccc2)n(-c2cccc(C(=O)N(C)c3ccc(C)cc3)c2)c1C	8.2µM	.	/	/	/	/
CN(C)c1ccc(C(=O)Nc2nc3c(s2)CCCC3)cc1	?	?	5.6µM	?	.	11µM
COc1cc(OC)cc(C(=O)OCC(=O)Nc2nnc(-c3ccccc3)o2)c1	?	?	/	/	.	/
NC(CO)C(=O)NNCc1ccc(O)c(O)c1O (stereo unspecified)	4.6µM	3.7µM	.	.	.	.
COc1ccccc1C(=O)NC(=O)COC(=O)c1ccc(C)o1	.	.	/	.	.	/
CCCn1c(C)nc2c(NCCCN(CC)CC)nc(C)nc21	/	/	.	/	/	.
O=C(CN1CCCC1)Nc1cc(C(F)(F)F)cc(C(F)(F)F)c1	.	.	.	.	-68.8	.
Cc1ccc(C(C)C)c(OCCCN2C(=O)NC(C)(C)C2=O)c1	.	.	.	.	.	.
